Measured values reported in PubChem BioAssay AID1159580 (chemical genetic matrix, 2015).
About 2,000 (36%) of roughly 5,500 compounds were called active. Inconclusive results (about 18%) are left out. No stated cut-off is given here; in the data, active means normalized growth mostly below about 0.91 (no sharp cut-off); inconclusive means no clear call, values can overlap the other calls; inactive means mostly above about 0.92. The list shows a part of the results.

Test: chemical genetic growth profiling, strain panel (AID 1159580);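 further: tested at 20 µM; growth read once vehicle control cultures reached saturation at 30 °C; 1 = growth at the plate median or of vehicle wells; lower values mean less growth of the strain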
Conditions: S. cerevisiae deletion strains, growth OD

Measured: normalized growth

CC(=O)OC1CC(OC(C)=O)C2(C)C(CC(OC(C)=O)C3(C)C2CCC2(C)C(c4ccoc4)CC4OC423)C1(C)C (stereo not drawn)
inactive: locus YBR021W, strain FUR4, hits give low values 0.998 | locus YBR229C, strain ROT2, hits give low values 1 | locus YCL029C, strain bik1, hits give low values 1 | locus YDL035C, strain GPR1, hits give low values 1.01 | locus YDL074C, strain BRE1, hits give low values 1.02 | locus YDL101C, strain DUN1, hits give low values 1.03 | locus YDL185W, strain tfp1, hits give low values 1.01 | locus YDL192W, strain arf1, hits give low values 1.01 | locus YDR101C, strain arx1, hits give low values 0.998 | locus YDR162C, strain NBP2, hits give low values 1.01 | locus YDR318W, strain mcm21, hits give low values 1 | locus YDR388W, hits give low values 1.01 | locus YDR502C, strain sam2, hits give low values 1.02 | locus YER110C, hits give low values 1.01 | locus YER155C, strain BEM2, hits give low values 1 | locus YER167W, strain BCK2, hits give low values 1.01 | locus YGL078C, strain dbp3, hits give low values 1.02 | locus YGL086W, strain mad1, hits give low values 0.997 | locus YGL248W, strain PDE1, hits give low values 1.01 | locus YGR135W, strain pre9, hits give low values 1.04 | locus YGR229C, strain SMI1, hits give low values 1.02 | locus YGR252W, strain gcn5, hits give low values 0.998 | locus YHR079C, strain IRE1 (second series), hits give low values 1.01 | locus YHR094C, strain hxt1, hits give low values 1.01 | locus YHR129C, strain ARP1, hits give low values 1.02 | locus YHR200W, strain rpn10, hits give low values 1.01 | locus YIL066C, strain RNR3, hits give low values 1.01 | locus YIL073C, strain SPO22, hits give low values 1.05 | locus YIL125W, strain kgd1, hits give low values 1.01 | locus YIR030C, strain dcg1, hits give low values 1 | locus YJL095W, strain BCK1, hits give low values 1.04 | locus YJL134W, strain LCB3, hits give low values 1.01 | locus YJL168C, strain set2, hits give low values 1.01 | locus YJL187C, strain SWE1 (second series), hits give low values 1.02 | locus YJR043C, strain POL32, hits give low values 0.981 | locus YKL009W, strain mrt4, hits give low values 0.984 | locus YKL068W, hits give low values 1 | locus YKL085W, strain MDH1 (second series), hits give low values 1.01 | locus YKL085W, strain MDH1, hits give low values 1.01 | locus YKR001C, strain vps1, hits give low values 1 | locus YLR039C, strain RIC1, hits give low values 1.01 | locus YLR058C, strain SHM2, hits give low values 1.01 | locus YLR102C, strain apc9, hits give low values 1.01 | locus YLR262C, strain YPT6, hits give low values 0.927 | locus YLR268W, strain sec22, hits give low values 0.994 | locus YLR330W, strain CHS5, hits give low values 1.02 | locus YLR342W, strain FKS1 (second series), hits give low values 1 | locus YLR371W, strain rom2, hits give low values 1.02 | locus YLR418C, strain cdc73, hits give low values 1.02 | locus YML016C, strain PPZ1, hits give low values 1.01 | locus YML032C, strain rad52, hits give low values 1.01 | locus YML124C, strain tub3, hits give low values 1 | locus YMR078C, strain ctf18, hits give low values 1.01 | locus YMR223W, strain ubp8, hits give low values 1.01 | locus YMR263W, strain SAP30, hits give low values 1.02 | locus YMR307W, strain GAS1, hits give low values 1.01 | locus YNL067W, strain RPL9B, hits give low values 1.03 | locus YNL153C, strain GIM3, hits give low values 1.03 | locus YNL233W, strain BNI4, hits give low values 0.986 | locus YNL250W, strain rad50, hits give low values 1.01 | locus YNL271C, strain bni1, hits give low values 0.998 | locus YNL298W, strain CLA4, hits give low values 1.02 | locus YNL307C, strain MCK1, hits give low values 1.02 | locus YNR052C, strain pop2, hits give low values 1.01 | locus YOL012C, strain htz1 0.881 | locus YOL147C, strain pex11, hits give low values 0.996 | locus YOR061W, strain CKA2, hits give low values 1 | locus YOR069W, strain VPS5, hits give low values 1.01 | locus YOR136W, strain idh2, hits give low values 1 | locus YOR144C, strain elg1, hits give low values 0.999 | locus YOR184W, strain ser1, hits give low values 0.982 | locus YOR316C, strain cot1, hits give low values 1.01 | locus YPL241C, strain CIN2, hits give low values 1.01 | locus YPR119W, strain clb2, hits give low values 1 | locus YPR141C, strain kar3, hits give low values 1.02 | locus YPR163C, strain tif3, hits give low values 1.01 | locus YPR167C, strain met16, hits give low values 1.01 | strain wtn01, hits give low values 0.997
